Experimental findings from PubChem BioAssay AID2216 (Broad Institute, 2009) are described below.

Structures are written as SMILES. In all, about 300,000 compounds went through this assay and about 3,300 (1.1%) were called active. Roughly 6% stayed inconclusive and do not appear here. Only a selection was taken, and actives are over-represented in it overall. A number with no mark means an inactive call.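 Rule for the calls: active = more than half of the replicate wells show a fall in the fluorescence ratio signal beyond about 16% (limit read from the data, passing the limit was not always enough); inconclusive = exactly half of the replicate wells pass the set limit; inactive = fewer than half of replicates pass the limit.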

This assay concerns Ran GTPase (GTP-bound) - importin-beta complex. Description: disruptors of Ran-importin-beta complex formation – biochemical, FRET, CFP-Ran, YFP-importin-beta, homogeneous, primary screen (AID 2216).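 Note: 0% = DMSO wells and 100% = Ran loaded with GDP instead of GTP.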 The conditions noted are these: cell-free CFP-Ran/YFP-importin-beta FRET ratio; stronger effect = higher value; concentration not given here.
On to `CCOC(=O)c1c(NC(=O)NC(C)(C)C)sc2c1CCN(C)C2`, for which the inhibition was 12%. In the case of `CC(C)N1CCc2c(sc(NC(=O)Cc3ccccc3)c2C#N)C1` it was 156% (active); in that of `Cc1ccc(NC(=O)COc2coc(CN3CCc4ccccc4C3)cc2=O)cc1Cl`, 1.39%; in that of `O=C1c2ccccc2C(=O)c2c1cccc2N1CCN(C/C=C/c2ccccc2)CC1`, -1.77%. Then `Cc1cccc(NC(=O)N2CCCCCC2)c1C`, with 2.28%. In the case of `Cc1ccc(NC(=O)CN2CCc3ccccc3C2)cc1C` it was 6.66%; in that of `Cc1cccn2c(=O)nc(SCC(=O)NCc3ccccc3Cl)nc12`, -2.28%; in that of `CCOC(=O)C1(Cc2cccc(OC)c2)CCN(Cc2csc(C(C)=O)c2)CC1`, 33.4% (active). Regarding `CCCCn1c(N)c(N(CC(C)C)C(=O)c2cccc(S(=O)(=O)N3CCN(C(C)=O)CC3)c2)c(=O)[nH]c1=O`, the inhibition was 6.15%.

Turning to `CC(OC(=O)CNC(=O)c1cccc(F)c1)C(=O)NC1CCCCC1C` (configuration not stated), the inhibition is 18.8% (active).

With `Cc1ccc(N2C(=O)C3CC3C2=O)cc1` (configuration not stated), the inhibition is 1.85%. Then `Cc1cc(Cl)c2oc(C(=O)N(C)C(C)c3ccccn3)c(C)c2c1` (configuration not stated), with 1.52%; and `CC1CN(C(=S)Nc2ccc(Br)cc2Cl)CC(C)O1` (configuration not stated), with -3.05%; and `Fc1ccc(NC(=S)N2CCc3[nH]c4ccccc4c3C2)cc1`, with 9.84%. Then `O=C(c1ccc(F)cc1)N1CCC(C(=O)N2CCN(S(=O)(=O)c3ccccc3Br)CC2)CC1`, with 4.17%; and `COc1ccc(C(=O)Cc2cnn(-c3ccccc3)c2)c(O)c1`, with 17.5% (active).

In the case of `Cc1nc(Nc2ccccc2F)c2nnn(Cc3ccccc3Cl)c2n1`, the inhibition was 35.1% (active). Take `C=C(C)CNC(=O)c1ccc(OC2CCN(C(=O)COC)CC2)cc1`: the inhibition is -0.667%.

For the compound `CC1CC(C)(C)CC2(C1)NC(=O)N(CC(=O)Nc1nccs1)C2=O` (configuration not stated), the inhibition is -1.02%. Then `CCN1CCN(C(=O)N(Cc2ccc(Cl)cc2)S(=O)(=O)c2ccc(C)cc2)CC1`, with 9.84%; and `O=C(N[C@@H](Cc1ccccc1)C(=O)OCc1ccccc1)c1nc[nH]c1C(=O)NC1CCNCC1`, with 1.19%; and `Cn1nccc1C(=O)NC1CCCc2c1cnn2-c1ccccc1F` (configuration not stated), with 1.44%. Consider `COc1ccc(OC)c(S(=O)(=O)N2CCCC(C(=O)N3CCC(C(N)=O)CC3)C2)c1` (configuration not stated), for which the inhibition is 6.32%. In the case of `COc1ccc(NC(=O)CN(C)C(=O)Cc2coc3cc(C)c(C)cc23)cc1` it was 0.0585%; in that of `Cc1cc(C)c2c3c(sc2n1)C(c1ccccc1)C(C#N)=C(N)O3` (configuration not stated), 14.9%. In the case of `COc1cc(OC)c(OC)cc1CN1CCN(C(=O)c2cccc3ccccc23)CC1` it was 2.06%; in that of `COc1ccc(N2CCN(C(=O)COC(=O)c3cccc(S(=O)(=O)Nc4ccccc4OC)c3)CC2)cc1`, -1.93%; in that of `CCOc1ccccc1C1C(C(=O)OC)=CN(C)C=C1C(=O)OC`, 118% (active). In the case of `CCN1CCN(CC(=O)Nc2sc3c(c2C#N)CCC3)CC1` it was -1.32%. `Cc1cccn2c(=O)c3cc(C(=O)NCCN4CCOCC4)c(=N)n(Cc4cccnc4)c3nc12`: the inhibition is 167% (active). In the case of `COc1ccc(C(CNC(=O)c2ccc(S(=O)(=O)Nc3ccccc3C)cc2)N2CCOCC2)cc1` (configuration not stated), the inhibition was 0.862%.

Consider `Cc1cc(C)c2nc(N3CCCC3)c(C#N)cc2c1`, for which the inhibition was 2.23%.

As to `O=C(NCC1(N2CCCCC2)CCCCC1)c1ccc(NS(=O)(=O)c2ccc(F)cc2)cc1`, the inhibition is -1.33%. On to `COc1ccc(Nc2nc(NCc3ccco3)nc(N/N=C/c3ccccc3Cl)n2)cc1`, for which the inhibition is -0.0694%. Regarding `CCS(=O)(=O)c1ccc(-c2cccc(NC(=O)c3ccc(Br)o3)c2)nn1`, the inhibition was 2.1%. In the case of `O=C(Nc1ccccc1-c1nc2ccccc2[nH]c1=O)c1cccs1` it was -0.663%; in that of `O=C(Cc1nc2ccccc2[nH]c1=O)c1ccc(Cl)cc1`, 39% (active); in that of `Cn1c(SCC(=O)c2ccc(F)cc2)nnc1-c1ccccn1`, 8.68%.

As for `COc1ccccc1-n1ccnc(SCC(=O)NC2CCCCC2)c1=O`, the inhibition was -1.18%. Then `COc1ccc2cc(C(=O)C3CCCN(C(=O)c4sc(C)nc4C)C3)ccc2c1` (configuration not stated), with 0.445%; and `COc1ccc(NC(=O)CCC(=O)N2CCN(S(=O)(=O)c3ccc(C)cc3)CC2)c(OC)c1`, with 2.41%; and `Cc1ncc(CO)c(/C=N/NC(=O)c2cccc(S(=O)(=O)N3CCCC3)c2)c1O`, with 38.4% (active).

For the compound `CCCCCN(C(=O)CCC(=O)OCC(=O)NC1CCC(C)CC1)c1c(N)n(CCCC)c(=O)[nH]c1=O` (configuration not stated), the inhibition was 10.6%.

Regarding `O=C(Nc1ccc(OCC(=O)N2CCOCC2)cc1)c1cc(F)c(F)cc1Cl`, the inhibition is 3.93%. `COc1ccccc1NC(=O)Nc1nc(CC(=O)Nc2ccccc2F)cs1`: the inhibition was 1.51%. Then `COc1ccc(-c2cc(C(=O)Nc3ccccc3O)c3ccccc3n2)cc1`, with 5.76%. In the case of `CCN1C(=O)[C@@H]2[C@@H](c3ccc(-c4cccc(Cl)c4)cc3)N3CCC[C@@]3(C(=O)OC)[C@@H]2C1=O` it was 0.656%; in that of `CCC(C)c1ccccc1N1CC(C(=O)N2CCN(S(=O)(=O)c3ccc(F)cc3)CC2)CC1=O` (configuration not stated), 1.46%. Then `CCN(CC)c1ccc2cc(C(=O)O)c(=O)oc2c1`, with 153% (active). Take `Cc1nc(-c2ccccc2)sc1C1(C)CC(c2cccnc2)=NO1` (configuration not stated): the inhibition was 4.13%. Consider `N=c1oc2ccccc2cc1C(=O)NCc1ccccc1`, for which the inhibition was 2.48%. In the case of `CCCCN(C(=O)CCNC(=O)NC12CC3CC(CC(C3)C1)C2)c1c(N)n(CCCC)c(=O)[nH]c1=O` it was 0.758%; in that of `CCCc1nnc(NC(=O)c2cc(OC)cc(OC)c2)s1`, 162% (active). In the case of `Cc1onc(C(=O)Nc2ccc3c(c2)OCO3)c1[N+](=O)[O-]` it was 0.97%; in that of `CC(Sc1nc(-c2ccccc2)cc(C(F)(F)F)n1)C(=O)Nc1ccc2c(c1)OCO2` (configuration not stated), -1.24%; in that of `CCN1CCc2nc(NC(=O)c3cc(F)c(F)cc3Cl)sc2C1`, 19.6% (active). In the case of `O=C1CN(C(=O)COc2c(Cl)cccc2Cl)c2ccccc2N1` it was 0.217%.

In the case of `Cn1cncc1COC(=O)c1ccc(Cl)cc1`, the inhibition was 0.688%. Then `C/C(=N/OC(=O)c1c(-c2c(F)cccc2Cl)noc1C)c1cnccn1`, with -0.76%. Then `COc1ccc(NS(=O)(=O)c2ccc(C)c(C(=O)N(C)Cc3ccc(OC)cc3OC)c2)cc1`, with -0.0635%. Then `CCN(CC)CCN1C(=O)C(=O)/C(=C(/O)c2ccc(OC)c(OC)c2)C1c1ccccn1` (configuration not stated), with 33.8% (active). In the case of `COc1cccc(COC(=O)C2CCN(S(=O)(=O)c3ccc(Cl)cc3)CC2)c1OC`, the inhibition was 3.92%.

What is called inhibition is the drop in the measured response relative to a control, in per cent.
